# In PubChem BioAssay:
# Active and inactive are the calls of the source. Unless noted, no rule for the calls is given here.
# Key:
# [1] = test system: Wnt5a (protein binding on small-molecule microarray); assay: small molecules binding Wnt5a protein – biophysical, small-molecule microarray, 635/667 nm fluorescence, primary screen (AID 1142); conditions: 635 nm fluorescence, higher = more signal;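 also: fluorescence read at 667 nm with signal to noise per printed feature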
# [2] = ATP-based viability of Huh7 replicon cells – cell-based, CellTiter-Glo luminescence, basal, 48 h, cytotoxicity control for HCV replication inhibitor project, primary screen (AID 1143); conditions: higher = more signal, called active from +8 up or from −8 down;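 also: Huh7 hepatoma cells carrying a hepatitis C replication reporter with no stimulus; test concentration not given here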
# [3] = Pseudomonas biofilm growth suppression – PAO1 strain, BacTiter-Glo luminescence, LB-PBS, primary screen (AID 1144); conditions: P. aeruginosa PAO1 biofilm, 12 h, higher = more signal
# [4] = basal CRE-LacZ reporter activity in PC12 – cell-based, unstimulated, primary screen (AID 1145); conditions: no forskolin, luminescence, 4.5 h, higher = more signal, called active from +8 up or from −8 down
# [5] = forskolin-driven CRE-LacZ activity in PC12 – cell-based, CRE-LacZ reporter, forskolin-stimulated, primary screen (AID 1146); conditions: luminescence, 4.5 h, higher = more signal, called active from +8 up or from −8 down;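 also: PC12 cells with 6xCRE LacZ reporter stimulated by forskolin 10 µM; beta-galactosidase reporter signal reflecting CREB driven transcription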
# [6] = target: Streptavidin (Streptomyces avidinii) (UniProt P22629); assay: compounds binding control protein streptavidin – biophysical, small-molecule microarray, 635/667 nm fluorescence, artefact control for SMM compound annotation, primary screen (AID 1147); conditions: higher = more signal;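 also: signal reflects streptavidin binding to arrayed compounds as a control protein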
# Sequence of Streptavidin (Streptomyces avidinii) (P22629 whole entry, looked up): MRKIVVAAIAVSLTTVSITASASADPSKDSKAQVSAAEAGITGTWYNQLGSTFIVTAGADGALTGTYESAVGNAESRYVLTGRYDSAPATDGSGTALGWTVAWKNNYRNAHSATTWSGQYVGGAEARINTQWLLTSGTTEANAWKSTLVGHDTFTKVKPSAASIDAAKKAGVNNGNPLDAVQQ
# [7] = probe aInhba binding on compound microarray – biochemical, small-molecule microarray, 635/667 nm fluorescence, primary screen (AID 1148); conditions: higher = more signal;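 also: score merges 667nm spot fluorescence with signal-to-noise for antibody binding to printed compounds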
# Torsin-1A (Homo sapiens) [8] = target: Torsin-1A (Homo sapiens) (UniProt O14656); assay: TOR1A wild-type binding on microarray – cell lysate, small-molecule microarray, lysate, 635/667 nm, primary screen (AID 1149); conditions: COS7 hTOR1A-WT lysate, 635 nm fluorescence, higher = more signal
# Sequence of Torsin-1A (Homo sapiens) (O14656 whole entry, looked up): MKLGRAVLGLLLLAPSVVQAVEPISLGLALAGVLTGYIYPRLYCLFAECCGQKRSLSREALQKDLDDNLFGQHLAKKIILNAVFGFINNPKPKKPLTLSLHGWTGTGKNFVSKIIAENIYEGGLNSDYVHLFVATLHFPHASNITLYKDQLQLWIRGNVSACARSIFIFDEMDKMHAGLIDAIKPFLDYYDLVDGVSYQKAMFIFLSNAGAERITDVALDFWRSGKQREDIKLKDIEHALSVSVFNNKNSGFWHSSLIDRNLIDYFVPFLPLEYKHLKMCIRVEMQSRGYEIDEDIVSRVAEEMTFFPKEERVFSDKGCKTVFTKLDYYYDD
# Torsin-1A (Homo sapiens) [9] = target: Torsin-1A (Homo sapiens) (UniProt O14656); assay: torsin A mutant lysate binding on microarrays – cell lysate, small-molecule microarray, COS7 lysate, 635/667 nm fluorescence, primary screen (AID 1150); conditions: COS7 hTOR1A mutant lysate, 635 nm fluorescence, higher = more signal;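 also: score pools 667 nm emission and signal to noise measuring lysate protein binding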
# [10] = test system: Sonic hedgehog protein (Shh); assay: Sonic hedgehog microarray binding compounds – biochemical, small-molecule microarray, 635/667 nm fluorescence, primary screen (AID 1151); conditions: 635 nm fluorescence, higher = more signal;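 also: Shh protein binding to compounds spotted on small-molecule microarray slides; score combines spot fluorescence intensity with signal-to-noise across triplicate slides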
# [11] = optical density shifts of acrAB sulA E. coli – strain DRC41, OD650, 48 h, E. coli filamentation inducer project, primary screen (AID 1152); conditions: higher = more signal, called active from +8 up or from −8 down;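 also: E. coli MC1000 strain DRC41 lacking acrAB efflux pump and sulA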
# [12] = probe aLefty1 binding on compound microarray – biochemical, small-molecule microarray, 635/667 nm fluorescence, primary screen (AID 1153); conditions: higher = more signal;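 also: score merges spot fluorescence with signal-to-noise ratio from the scanned slide images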
# [13] = plasmodial surface anion channel blockers, osmotic lysis – cell-based, P. falciparum Indochina, OD700, 1 h, primary screen (AID 1154); conditions: P. falciparum Indochina infected RBC osmotic lysis, higher = more signal, called active from +8 up or from −8 down
# [14] = plasmodial surface anion channel blockers, osmotic lysis – cell-based, P. falciparum Indochina, OD700, 2 h, primary screen (AID 1155);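 also: lysis reports solute entry through the parasite surface anion channel PSAC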; conditions: P. falciparum Indochina infected erythrocytes, higher = more signal, called active from +8 up or from −8 down
# [15] = changes in parasitized red cell lysis, either direction – P. falciparum Indochina, OD700, 3 h, PSAC antagonist project, primary screen (AID 1156); conditions: P. falciparum-infected erythrocytes, osmotic lysis, higher = more signal, called active from +8 up or from −8 down
# [16] = plasmodial surface anion channel blockers, osmotic lysis – cell-based, P. falciparum Indochina, OD700, 18 h, primary screen (AID 1157); conditions: P. falciparum Indochina infected erythrocytes, osmotic lysis OD700, 18 h; higher = more signal, called active from +8 up or from −8 down
# [17] = S6 kinase pathway phospho-S6 level changes – cell-based, A549, cytoblot, luminescence, serum-stimulated, primary screen (AID 1158); conditions: 5 h, higher = more signal;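 also: serum-stimulated A549 lung adenocarcinoma cells; signal is phosphorylated S6 detected by cytoblot immunostaining with HRP secondary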
# [18] = target: NADPH oxidase 2 (Homo sapiens) (UniProt P04839); assay: compounds shifting NOX2 Amplex Red fluorescence – cell-based, HEK293-NOX2, PMA-stimulated, NOX inhibitor project, primary screen (AID 1159); conditions: 45 min, higher = more signal, called active from +8 up or from −8 down; also: test concentration not given here
# Sequence of NADPH oxidase 2 (Homo sapiens) (P04839 whole entry, looked up): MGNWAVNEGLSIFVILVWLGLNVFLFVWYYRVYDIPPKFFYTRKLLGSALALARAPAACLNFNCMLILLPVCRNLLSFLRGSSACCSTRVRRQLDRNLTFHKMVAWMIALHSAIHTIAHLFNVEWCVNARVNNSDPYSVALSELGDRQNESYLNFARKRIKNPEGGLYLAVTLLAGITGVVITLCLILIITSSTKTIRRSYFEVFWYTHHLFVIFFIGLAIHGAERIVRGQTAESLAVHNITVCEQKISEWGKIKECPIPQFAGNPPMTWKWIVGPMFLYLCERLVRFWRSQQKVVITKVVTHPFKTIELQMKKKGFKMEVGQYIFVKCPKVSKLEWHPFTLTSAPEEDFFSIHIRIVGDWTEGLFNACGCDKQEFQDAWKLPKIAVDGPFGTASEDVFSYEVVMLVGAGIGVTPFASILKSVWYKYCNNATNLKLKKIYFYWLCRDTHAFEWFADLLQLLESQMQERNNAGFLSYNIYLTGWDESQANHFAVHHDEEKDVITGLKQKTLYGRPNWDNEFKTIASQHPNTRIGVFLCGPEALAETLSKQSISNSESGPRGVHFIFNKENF
# [19] = target: NADPH oxidase 4 (Homo sapiens) (UniProt Q9NPH5); assay: compounds shifting NOX4 Amplex Red fluorescence – cell-based, HEK293-NOX4, tetracycline-induced, NOX inhibitor project, primary screen (AID 1160); conditions: HEK293-NOX4, Amplex Red H2O2 fluorescence, 45 min; higher = more signal, called active from +8 up or from −8 down
# Sequence of NADPH oxidase 4 (Homo sapiens) (Q9NPH5 whole entry, looked up): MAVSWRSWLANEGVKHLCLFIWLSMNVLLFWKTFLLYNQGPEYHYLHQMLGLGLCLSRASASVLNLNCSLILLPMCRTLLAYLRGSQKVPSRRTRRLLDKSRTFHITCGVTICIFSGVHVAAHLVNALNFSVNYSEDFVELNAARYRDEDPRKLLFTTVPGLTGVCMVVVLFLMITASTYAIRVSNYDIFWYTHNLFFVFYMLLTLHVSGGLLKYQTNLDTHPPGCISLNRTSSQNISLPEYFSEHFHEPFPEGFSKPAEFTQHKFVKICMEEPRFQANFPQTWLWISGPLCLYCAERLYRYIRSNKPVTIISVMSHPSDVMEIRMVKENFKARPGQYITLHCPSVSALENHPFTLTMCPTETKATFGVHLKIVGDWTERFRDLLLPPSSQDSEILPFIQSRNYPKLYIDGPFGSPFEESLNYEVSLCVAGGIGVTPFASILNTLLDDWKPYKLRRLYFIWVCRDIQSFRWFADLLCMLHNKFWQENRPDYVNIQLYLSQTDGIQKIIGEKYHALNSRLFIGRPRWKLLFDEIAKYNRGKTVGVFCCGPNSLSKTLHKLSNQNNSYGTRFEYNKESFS
# [20] = target: NADPH oxidase 5 (Homo sapiens) (UniProt Q96PH1); assay: compounds shifting NOX5 Amplex Red fluorescence – cell-based, HEK293-NOX5, NOX inhibitor project, primary screen (AID 1161); conditions: HEK293-NOX5, ionomycin, 45 min, higher = more signal
# Sequence of NADPH oxidase 5 (Homo sapiens) (Q96PH1 whole entry, looked up): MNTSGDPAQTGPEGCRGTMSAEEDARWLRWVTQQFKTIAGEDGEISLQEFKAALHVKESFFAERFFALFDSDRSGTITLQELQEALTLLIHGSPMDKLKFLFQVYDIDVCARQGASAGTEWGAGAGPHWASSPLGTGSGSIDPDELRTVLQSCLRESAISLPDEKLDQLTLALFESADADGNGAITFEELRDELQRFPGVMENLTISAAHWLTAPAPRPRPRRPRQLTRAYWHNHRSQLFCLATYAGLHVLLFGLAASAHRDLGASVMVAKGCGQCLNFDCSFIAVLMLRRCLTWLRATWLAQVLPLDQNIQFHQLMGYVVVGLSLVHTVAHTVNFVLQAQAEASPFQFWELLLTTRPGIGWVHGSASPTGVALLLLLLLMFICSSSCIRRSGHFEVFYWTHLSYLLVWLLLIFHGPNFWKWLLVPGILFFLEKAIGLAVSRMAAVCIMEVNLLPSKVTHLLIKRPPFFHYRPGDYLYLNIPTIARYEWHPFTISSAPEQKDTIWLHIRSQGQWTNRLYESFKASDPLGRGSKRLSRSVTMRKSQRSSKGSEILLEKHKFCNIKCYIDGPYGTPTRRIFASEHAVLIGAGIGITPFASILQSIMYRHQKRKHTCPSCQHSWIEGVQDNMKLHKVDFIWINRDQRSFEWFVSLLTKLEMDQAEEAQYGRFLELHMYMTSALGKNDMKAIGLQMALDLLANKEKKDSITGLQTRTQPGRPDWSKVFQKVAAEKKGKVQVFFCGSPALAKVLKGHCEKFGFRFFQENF
SMILES,composite z-score [1],z-score [2],z-score [3],z-score [4],z-score [5],composite z-score [6],composite z-score [7],composite z-score (Torsin-1A (Homo sapiens) [8]),composite z-score (Torsin-1A (Homo sapiens) [9]),composite z-score [10],z-score [11],composite z-score [12],z-score [13],z-score [14],z-score [15],z-score [16],z-score [17],z-score [18],z-score [19],z-score [20]
COC(=O)Cn1c(C(=O)N(C)C)cc2c1C[C@H]1CN(C(=O)c3ccccc3)[C@@](Cc3ccc(OC)cc3)(C(=O)OC)[C@@H]21,1.09,-1.99 (inactive),0.655 (inactive),0.966 (inactive),0.353 (inactive),0.896,0.438,0.244,0.0985,-0.333,-1.35 (inactive),0.546,2.81 (inactive),0.765 (inactive),1.04 (inactive),0.765 (inactive),-0.62,0.494 (inactive),-0.539 (inactive),0.813
CC(C)C[C@H]1NC(=O)[C@@H](C)NC(=O)[C@@]23C(=O)N[C@@H](Cc4ccccc4)C2[C@H](C)[C@@]2(C)O[C@H]2C3/C=C/C/C=C\CNC1=O (stereo not given in full),-0.134,-0.332 (inactive),0.541 (inactive),1.94 (inactive),-0.435 (inactive),-0.535,-0.218,-0.0221,-0.145,1.41,-0.743 (inactive),-0.431,0.522 (inactive),-0.437 (inactive),-0.435 (inactive),-0.111 (inactive),-0.175,-0.115 (inactive),1.11 (inactive),0.407
CN1C=C(C(=O)OCCS(C)(=O)=O)C(C(=O)OCCS(C)(=O)=O)=CC(CCCO)=CC1c1ccc(CN2CCCC2)cc1 (stereo not given),0.531,-0.209 (inactive),0.356 (inactive),5.05 (inactive),-0.267 (inactive),1.24,0.253,0.244,1.19,1.06,0.0837 (inactive),0.546,1.39 (inactive),-0.162 (inactive),-0.203 (inactive),0.0374 (inactive),-0.0029,0.526 (inactive),0.0702 (inactive),-1.65
COc1ccc([Si](C)(C)[C@H]2[C@H](CC(=O)N3Cc4ccccc4C[C@H]3CO)O[C@@]3(C(=O)N(Cc4cccc(N5C(=O)c6cccc7cccc5c67)c4)c4ccccc43)[C@@H]2C)cc1,0.862,-4.55 (inactive),-0.765 (inactive),11 (active),-1.41 (inactive),0.159,-0.0107,1.39,0.736,2.23,-0.437 (inactive),-0.362,5.25 (inactive),0.572 (inactive),1 (inactive),0.793 (inactive),-0.112,-1.79 (inactive),-0.0145 (inactive),-0.799
CC#CCO[Si](C#CCCCCCC)(C(C)C)C(C)C,-1.15,-1.03 (inactive),-1.06 (inactive),-0.374 (inactive),2.09 (inactive),-2.45,-0.288,-1.46,-1.03,-1.62,0.323 (inactive),-0.0501,0.0926 (inactive),-0.607 (inactive),-1.09 (inactive),0.283 (inactive),0.393,-1.27 (inactive),-0.681 (inactive),-3.5
CCCCC(=C=CC[C@@H](O)c1cccc(OCCO)c1)CCO,0.0999,-0.562 (inactive),-0.564 (inactive),3.5 (inactive),-0.468 (inactive),1.42,-0.188,-1.33,-0.828,0.364,0.896 (inactive),-0.142,6.54 (inactive),1.02 (inactive),0.842 (inactive),0.528 (inactive),1.3,-0.681 (inactive),-0.283 (inactive),-1.8
CC[C@H](C)C(=O)O[C@H]1CC[C@]2(C)C3=C(CCC2C1(C)C)[C@]1(C)CC[C@H]([C@H](C)CCCC(C)C)[C@@]1(C)CC3 (stereo not given in full),0.0143,0.15 (inactive),-0.0646 (inactive),0.947 (inactive),-1.24 (inactive),0.984,-0.292,0.214,0.339,0.613,2.16 (inactive),-0.142,-0.223 (inactive),-0.121 (inactive),-0.589 (inactive),-0.136 (inactive),0.231,-0.371 (inactive),-0.0141 (inactive),-0.162
COc1ccc(C#Cc2ccc3c(c2)[C@]2(C(=O)N3)[C@H](c3ccc(OCCO)cc3)N3[C@H](c4ccccc4)[C@H](c4ccccc4)OC(=O)[C@H]3[C@@H]2C(=O)O)cc1,0.57,-5.01 (inactive),-2.48 (inactive),-0.0515 (inactive),3.52 (inactive),-0.105,0.927,0.546,1.2,1.89,2.24 (inactive),1.4,-1.39 (inactive),-2.59 (inactive),-6.7 (inactive),-2.58 (inactive),1.6,-0.922 (inactive),-1.55 (inactive),-2.5
